Data on 40 molecules can be found in PubChem BioAssay (Tox21).

Records with an inconclusive call do not appear. Calls of active or inactive are those of the source. Calls follow the shape of the full dose curve.

The assay is described as follows: qHTS assay to identify small molecule agonists of the AP-1 signaling pathway - cell viability counter screen (AID 1159525). Also: nearly all actives have a fitted effect of over 55% in size. As to conditions: ME-180 (cervical carcinoma) AP-1-bla cells viability, ATP luminescence, 5 h; series mostly up to 76.8 µM; viability change, negative = cytotoxic: at the top concentration. An excerpt: National Center for Advancing Translational Sciences [NCATS]
NIH Chemical Genomics Center [NCGC]
U.S. Environmental Protection Agency [EPA]
National Institutes of Environmental Health Sciences [NIEHS]
National Toxicology Program [NTP]
U.S. Food and Drug Administration [FDA]
Activator protein-1 (AP-1), a transcription factor, plays an important role in tumor genesis by regulating genes involved in cell proliferation, differentiation, apoptosis, and angiogenesis. AP-1 activity is induced by a complex network of signaling pathways that involves extracellular signals, such as growth factors. The AP-1 protein complex formed from c-Fos and c-Jun binding to the AP-1 response element results in transcriptional activation of genes containing such elements within their promoter.
Low molecular weight molecules have been discovered and developed to modulate various components of these signaling pathways, for example, MAP kinase inhibitors. However, many points of pathway modulation remain untested due to the lack of chemical probes making this signaling locus of general interest.
Using a beta-lactamase reporter-gene under control of the AP-1 response element, a cell-based assay [CellSensor(TM) AP-1-bla ME-180 developed by Invitrogen Corp.] was used to measure EGF-induced signaling. The Tox21 10K library compounds were measured for their ability to positively modulate the action of EC50 EGF on reporter gene activity. Compounds were screened in a 15-pt titration series in 1536-well format. The cytotoxicity of the Tox21 compound library against this cell line was tested in parallel by measuring the intra cellular ATP content in the same wells.
Tox21 Assay Protocol Summary:
2500 cells/5uL in Opti-MEM medium containing 0.5% dialyzed FBS, 0.1 mM NEAA, 1 mM sodium pyruvate and 10 mM HEPES was dispensed into 1536-well black wall/clear bottom plates using a Multidrop dispenser and cells were cultured at 37 degrees Celsius overnight. Next day 23 nL of compounds dissolved in DMSO, positive controls or DMSO were delivered to each well using a pin tool. The plates were incubated at 37 degrees Celsius for 5 hours. 1 uL of LiveBLAzerTM B/G FRET substrate (Solution A+B+C+D) was added to each well using a Flying Reagent Dispenser. After incubated at room temperature for 2.5 hours the plates were measured on an EnVision plate reader at Excitation 405nm, Emission1=460nm and Emission 2=530nm. The %Activity was determined from the ratio of 460nm/530nm.
After the plates were read for Beta-Lactamase assay on Envision; 3 ul Cell Titer Glo (Promega) was added to measure the cytotoxicity and the plates were then incubated at RT in dark for 30 min. The luminescence was read on ViewLux (Perkin Elmer, Shelton, CT) using 6 sec exposure. ViewLux data was expressed as relative luminescence units.
For primary data analysis, raw plate reads for each titration point were first normalized relative to […] EGF control (100%) and DMSO only wells (basal, 0%).
For primary data analysis for viability assay, raw plate reads for each titration point were first normalized Tetra n-octyl ammonium bromide control (-100%) and DMSO (control, 100%).
For orientation: qHTS replaces the single test concentration by a dilution series.
Consider `CCC(C(=O)O)c1ccc(N2Cc3ccccc3C2=O)cc1` (stereo not given), for which the “viability change, negative = cytotoxic” value is 0.82% [at 35.3 µM] (inactive).
To `N#C[C@@H]1CC(F)(F)CN1C(=O)CNC1CC2CCC(C1)N2c1ncccn1` (stereo not given in full) belongs 0.566% (inactive); to `COC(=O)c1cc(Cl)ccc1[N+](=O)[O-]`, 5.72% (inactive).
To `CCC[Si](OC)(OC)OC` belongs 8.28% (inactive); to `CCCCCCCCCCCCCCCCCCCl`, 1.66% [at 6.97 µM] (inactive).
To `Nc1cccc2c(=O)[nH][nH]c(=O)c12` belongs -1.57% (inactive).
Regarding `CCCCCCCCCCCC(=O)OCC`, the “viability change, negative = cytotoxic” value was 0.111% (inactive).
To `CCCC(=O)OCCC(C)C` belongs -16.6% (inactive); to `N#Cc1ccc(CC(=O)c2cccc(C(F)(F)F)c2)cc1`, -1.25% (inactive).
To `CC(=O)Oc1cccc2c1C(=O)c1c(OC(C)=O)cc(C(=O)O)cc1C2=O` belongs -0.443% [at 35.3 µM] (inactive).
Then `O=C(Nc1ccc2c(c1)Cc1ccccc1-2)C(F)(F)F`, with -14% (inactive); and `CC(=O)Nc1ccn(C2COC(COC(=O)c3ccccc3)O2)c(=O)n1` (stereo not given), with -10.4% [at 35.3 µM] (inactive).
As for `C/C=C1\[C@H]2C=C(C)C[C@]1(N)c1ccc(=O)[nH]c1C2`, the “viability change, negative = cytotoxic” value is 0.536% [at 35.3 µM] (inactive).
To `CCc1ccc2c(c1)C(=O)c1ccccc1C2=O` belongs 1.28% (inactive); to `CCC(=O)O[C@]1(C(=O)COC)[C@@H](C)C[C@H]2[C@@H]3CCC4=CC(=O)C=C[C@]4(C)C3(F)[C@@H](O)C[C@@]21C` (stereo not given in full), 1.83% [at 35.3 µM] (inactive).
Then `Cc1cc(SC2=C(O)C[C@@](CCc3ccc(N)cc3)(C(C)C)OC2=O)c(C(C)(C)C)cc1CO`, with -0.202% (inactive); and `CC(Cc1ccccc1)(NC(=O)CN)c1ccccc1` (stereo not given), with -0.503% [at 35.3 µM] (inactive).
To `O=S(=O)(O)c1cc(Cl)c(Cl)cc1Cl` belongs 4.23% (inactive); to `CC(C)Oc1ccccc1O`, 5.92% (inactive); to `CCCCCCCCS`, 3.54% (inactive).
For `c1ccc(CCNc2nc(-c3ccccc3)cs2)cc1`, the “viability change, negative = cytotoxic” value was -2.41% [at 35.3 µM] (inactive).
As for `C[C@H]1C[C@H]2[C@@H]3CCC4=CC(=O)C=C[C@]4(C)[C@@]3(F)[C@@H](O)C[C@]2(C)[C@@]1(O)C(=O)COP(=O)(O)O`, the “viability change, negative = cytotoxic” value was 4.17% (inactive).
Turning to `O=C(C1CCCCC1)N1CC(=O)N2CCCc3ccccc3C2C1` (stereo not given), the “viability change, negative = cytotoxic” value was -4.47% [at 35.3 µM] (inactive).
To `O=c1[nH][nH]c2ccccc12` belongs 3.14% (inactive); to `CC(CC(C#N)(c1ccccc1)C(C)C)N(C)C` (stereo not given), 5.35% [at 35.3 µM] (inactive); to `COc1cc(CNC(=O)CCCC/C=C/C(C)C)ccc1O`, -5.37% (inactive).
Then `CC1(COc2ccc(CC3SC(=O)NC3=O)cc2)CCCCC1` (stereo not given), with -5.69% [at 35.3 µM] (inactive); and `CC1(C)C(=O)NC(=O)N1CO`, with -3.96% (inactive); and `CCCCCCCCCCCCCCCCN`, with 9.91% [at 35.3 µM] (inactive).
`FC(F)(Cl)C(F)(Cl)Cl`: the “viability change, negative = cytotoxic” value was -0.33% (inactive).
As for `CCCCCC1CCC(=O)O1` (stereo not given), the “viability change, negative = cytotoxic” value was -8.04% (inactive).
Then `FC1(F)C(F)(F)C(F)(F)C2(F)C(F)(C1(F)F)C(F)(F)C(F)(F)C1(F)C(F)(F)C(F)(F)C(F)(F)C(F)(F)C12F` (stereo not given), with -2.75% (inactive); and `O=C1C=CCCC1`, with -1.55% (inactive).
Then `Oc1ccc(Oc2ccccc2)cc1`, with -3.39% (inactive).
For `OCCc1ccncc1`, the “viability change, negative = cytotoxic” value was 2.57% (inactive).
Then `O=C(OC1C[C@H]2CC[C@@H](C1)[N+]21CCCC1)C(O)(c1ccccc1)c1ccccc1` (stereo not given in full), with -3.41% [at 35.3 µM] (inactive); and `CC1(C)[C@@H]2CC[C@]3(C2)[C@@H]1C(=O)CCC3(C)C`, with -1.15% (inactive).
Take `CCCCOC(=O)CC#N`: the “viability change, negative = cytotoxic” value is -2.04% (inactive).
To `Cc1cc(C)c(C)c(O)c1` belongs 2.72% (inactive).
Then `CCN(CCCCOC(=O)c1ccc(OC)c(OC)c1)C(C)Cc1ccc(OC)cc1` (stereo not given), with 3.66% [at 35.3 µM] (inactive).
